# In PubChem BioAssay AID463215 (Sanford-Burnham Center for Chemical Genomics, 2010):
# In all, about 4,600 compounds went through this assay and about 2,900 (63%) were called active.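 How the source made its calls: active means inhibition of yeast growth at or above a set limit in either of two replicates at 10 µM; inactive means the rest.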 The set was probably picked from earlier hits. The sample as a whole holds a higher share of actives than the screen did.
# Test: TIM10 isogenic control strain growth inhibition – single concentration, luminescence, S. cerevisiae, counter-screen for tim10-1 synthetic lethality project, confirmation (AID 463215);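 further: isogenic wild-type TIM10 control yeast grown in succinate dextrose medium; this counterscreen used the strain with wild-type TIM10; 0% = yeast with DMSO and 100% = medium wells lacking yeast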
# Conditions: BacTiter-Glo luminescence, 24 h, at 10 µM, stronger effect = higher value
row,Compound,inhibition
1,C/C(=N/O)c1ccc2ccc3ccccc3c2c1,42.5% (active)
2,Cc1cc2ccccn2c1C(C[N+](=O)[O-])c1c(F)cccc1Cl (stereo not given),36.1% (active)
3,O=C1NC(=O)N(c2ccccc2)C(=O)/C1=C/c1ccc([N+](=O)[O-])s1,40% (active)
4,COc1cccc(N2C(=O)NC(=O)/C(=C\c3ccc([N+](=O)[O-])s3)C2=O)c1,39.2% (active)
5,Cc1ccc(-c2nc3ccccc3c(=O)n2-c2ccc(Br)cn2)cc1,46.5% (active)
